High-throughput results deposited in PubChem BioAssay by several laboratories.
PrPC surface inh – reduces human prion protein on the cell surface. inhibition, % at 13.8 µM. P04156. cell surface PrPC, TR-FRET read-out. AID 720596. 370,000 tested, 0.43% active; in the data active means inhibition above about 24%; further: 0% = median of the test wells and 100% = reference compound wells
BJeLR lethal – kills HRASV12-expressing BJeLR cells; BJeLR (HRASV12) viability, CellTiter-Glo ATP luminescence, 48 h; inhibition, % (test concentration not listed); 300,000 tested, 0.17% active; in the data active means inhibition above about 50%; inconclusive means no clear call, values can overlap the other calls
PrP 5UTR inh – suppresses PrP 5' UTR mRNA reporter expression; cell-based PrP 5' UTR mRNA reporter, plate reader; inhibition, % (no concentration beside the values); 340,000 tested, 0.35% active; in the data active means inhibition above about 52%; further: 0 = median of the neutral control wells
MazF activator – activators of E. coli MazEF toxin-antitoxin RNase; AID 504720; 350,000 tested, 0.32% active; activation, % at 20 µM; FAM/BHQ RNA-DNA oligo cleavage fluorescence, 5 h; P0AE70; in the data active means activation above about 50%
Target sequence (P0AE70 whole entry, looked up): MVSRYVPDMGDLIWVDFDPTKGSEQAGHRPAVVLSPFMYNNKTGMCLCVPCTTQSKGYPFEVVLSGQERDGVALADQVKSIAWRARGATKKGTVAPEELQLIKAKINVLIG
PfHsp40 yeast – compounds rescuing yeast from Plasmodium falciparum HSP40 toxicity; S. cerevisiae expressing PfHsp40, growth rescue, ATP luminescence; growth rescue, % at 12.5 µM; 340,000 tested, 0.68% active; AID 504582; in the data active means growth rescue above about 28%, passing the limit was not always enough; inconclusive means no clear call, values can overlap the other calls;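 further: yeast W303a lacking pdr1 and pdr3 grown in galactose medium; growth measured after three days at 30 °C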
DUSP3 inh – blocks human VHR1 dual specificity phosphatase; P51452; recombinant VHR phosphatase, pNPP absorbance; inhibition, % at 13.3 µM; 290,000 tested, 0.52% active; AID 1654; in the data active means inhibition above about 50%
Target sequence (P51452 whole entry, looked up): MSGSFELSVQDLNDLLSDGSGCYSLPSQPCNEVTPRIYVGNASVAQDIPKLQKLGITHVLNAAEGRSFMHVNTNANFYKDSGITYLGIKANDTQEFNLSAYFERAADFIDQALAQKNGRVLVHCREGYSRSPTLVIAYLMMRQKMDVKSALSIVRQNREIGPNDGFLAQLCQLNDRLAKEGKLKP
PrP 5UTR single – prion 5' UTR mRNA inhibition, cherry-pick retest; AID 504592; shares compounds with PrP 5UTR inh; 1,100 tested, 48% active; inhibition, % at 2.5 µM; cell-based prion protein 5' UTR reporter, plate reader; in the data active means inhibition above about 54%; inconclusive means no clear call, values can overlap the other calls
* = called active by the depositor; i = inactive; ? = inconclusive; nt = no result shown. Only some compounds are listed: those with a hit (about 2.1% of all), similar ones and a draw of the others.

SMILES | PrPC surface inh | BJeLR lethal | PrP 5UTR inh | MazF activator | PfHsp40 yeast | DUSP3 inh | PrP 5UTR single
C[C@H]1O[C@@H](OC2CC[C@]3(C=O)[C@H]4CC[C@]5(C)[C@@H](C6=CC(=O)OC6)CC[C@]5(O)[C@@H]4CC[C@]3(O)C2)CC2OC(C)(C)OC21 (some centres not stated) | -4 | 69* | 84* | 13 | 1 | 6 | 85*
O=Nc1ccc(NOC(=O)c2ccccc2Br)cc1 | -6 | -8 | -40 | 6 | -1 | -3 | nt
Cc1cc(-c2ccc(S(=O)(=O)NCc3ccc(Cl)cc3)cc2)on1 | 7 | nt | nt | -1 | nt | nt | nt
CCN(C(=O)COC(=O)c1ccc(C)c(S(=O)(=O)N2CCCCC2)c1)C1CCS(=O)(=O)C1 (configuration not stated) | 0 | 5 | -8 | 2 | 0 | nt | nt
COc1ccccc1CNC(=O)CCc1cn(C)c2ccccc12 | 7 | -6 | 66* | 7 | 0 | -20 | -1
C[C@H]1CCC/C=C/[C@@H]2C[C@H](O)C[C@H]2[C@H](O)[C@H](S(=O)c2ccc(O)cc2)CC(=O)O1 (some centres not stated) | 89* | nt | 86* | 9 | 0 | nt | 69*
O=C(COc1cc(Cl)c(Cl)cc1Cl)NCCN1CCOCC1 | 3 | -2 | 55* | 0 | -1 | 2 | -24
Cc1ccc(C(=O)N/N=C/c2cccnc2)cc1Cl | -1 | nt | nt | -9 | nt | nt | nt
Cc1cc(C)cc(N(CC(=O)N2CCn3c2nc2ccccc23)S(=O)(=O)c2c(C)noc2C)c1 | 5 | -2 | 67* | 8 | 0 | 29 | -3
CNC(=O)COC(=O)/C=C/c1cccc(F)c1 | -3 | 3 | 58* | 9 | 2 | -1 | -10
CN(CCc1ccccc1)C(=O)c1cccc(NC(=O)Cc2cccc(NC(=O)C3CCCN(C(=O)C4CC4)C3)c2)c1 (configuration not stated) | 1 | nt | 53* | 2 | -1 | nt | -59
O=C(NCCc1ccccc1)c1ccc2c(c1)OCCCO2 | 9 | -7 | 92* | 6 | 0 | 26 | 91*
O=C1C=C(c2ccc(O)cc2)C[C@@H](c2ccc3c(c2)OCO3)C1 | -14 | nt | 67* | 1 | 2 | nt | 2
COc1ccc(NC(=O)C/C(C)=N/NC(=O)c2ccncc2)c([N+](=O)[O-])c1 | -16 | -4 | 54* | -3 | -1 | 16 | -17
COc1ccc(CCNc2ccc(C(=O)O)cc2[N+](=O)[O-])cc1OC | -28 | 7 | 62* | -14 | 0 | -3 | 10
CC1CCN(C(=O)c2ccc(COc3ccccc3Cl)o2)CC1 | 10 | -7 | 77* | -2 | -1 | -1 | -6
Nc1ncnc2c(C3OC(CO)C(O)C3O)scc12 (configuration not stated) | 55* | nt | 58* | 12 | 145* | nt | 82*
COc1ccc(OC)c(-c2nnc3n2N=C(c2ccc(OC)c(OC4CCOC4)c2)CS3)c1 (configuration not stated) | 17 | nt | 72* | 9 | 1 | nt | 81*
CCOC(=O)C1CCCN(C2CC(=O)N(c3ccccc3)C2=O)C1 (configuration not stated) | 3 | -8 | -16 | 9 | 0 | 42 | nt
COc1ccc(NC(=S)Nc2cc(C)[nH]n2)cc1Cl | -4 | 3 | -15 | -2 | 0 | -7 | nt
CCCCCNC(=O)C(c1ccc(-c2ccccc2)cc1)n1c(=O)c(-c2cc3ccccc3[nH]2)nc2ccccc21 (configuration not stated) | 1 | nt | nt | nt | nt | nt | nt
CCOC(=O)c1cccc(NC(=O)/C=C/c2ccc3c(c2)OCO3)c1 | 18 | 7 | 60* | 2 | 13 | -8 | 22
Cc1ccc(C(=O)NCCc2ccccc2)cc1 | nt | 0 | 59* | 4 | -1 | 28 | 64*
CCOc1ccc(N(CC(=O)NCc2ccc3c(c2)OCO3)C(=O)c2csnn2)cc1 | -5 | -5 | 2 | 3 | 0 | 39 | nt
Cn1nc(-c2ccccn2)nc2c(=O)n(C)c(=O)nc1-2 | 5 | 22 | 26 | -11 | 0 | nt | nt
SMILES | PrPC surface inh | BJeLR lethal | PrP 5UTR inh | MazF activator | PfHsp40 yeast | DUSP3 inh | PrP 5UTR single
CC1C=CCC2C(=O)N(c3cccc(C(=O)NCc4ccccc4)c3)C(=O)C12 (configuration not stated) | 2 | 2 | -16 | -8 | -1 | -13 | nt
COc1cc(C(=O)N2CCN(c3ccccc3)CC2)c2ccccc2n1 | 2 | nt | 75* | 11 | 1 | nt | 88*
CC(C)NC(=O)CSc1nc(-c2ccccc2)cs1 | -5 | 4 | -79 | 3 | 0 | 15 | nt
Cc1cc(NC(=O)c2ccc(Br)c([N+](=O)[O-])c2)no1 | -27 | 8 | 83* | 7 | 1 | 7 | -7
CC(C)(O[C@@H]1O[C@H](CO)[C@@H](O)[C@H](O)[C@H]1O)[C@@H]1CC=C(C(=O)O)CC1 | 0 | nt | -11 | 3 | -1 | nt | nt
O=C1C(=C2SCCCS2)CC/C1=C\c1ccc(F)cc1 | -4 | 6 | 84* | 6 | -3 | 25 | 84*
COc1ccc(Cl)cc1NC(=O)/C=C\C(=O)O | 0 | -5 | 70* | 3 | -2 | 16 | -10
COc1cc(C2C(C#N)=C(N)Oc3cc(O)ccc32)cc2c1OCO2 (configuration not stated) | 1 | -2 | 6 | 10 | -1 | 7 | nt
COc1ccc(C(CNC(=O)c2cccc(S(=O)(=O)NCc3ccccc3)c2)N(C)C)cc1 (configuration not stated) | -2 | 6 | 1 | 2 | -1 | -23 | nt
C[C@H](CCC(=O)OCc1cn(CC(=O)c2ccc(O)cc2)nn1)C1CC[C@H]2[C@@H]3CC[C@@H]4C[C@H](O)CC[C@]4(C)[C@H]3C[C@H](O)[C@]12C (some centres not stated) | 4 | nt | -11 | 8 | -2 | nt | nt
O=C(NCC1CCN(C(=O)c2c(F)c(F)c(F)c(F)c2F)CC1)c1c(F)c(F)c(F)c(F)c1F | 2 | 8 | -9 | 3 | 0 | 11 | nt
CC(=O)OC1CC2(O)C3CCC4CC(O)CCC4(C)C3CCC2(C)C1C1=CC(=O)OC1 (configuration not stated) | 3 | nt | 86* | 9 | -1 | nt | 80*
CCCCN=C[C@]12CCC(O)CC1(O)CCC1[C@@H]2CC[C@]2(C)[C@H](C3C=CC(=O)O3)CCC12O (some centres not stated) | 5 | 68* | 83* | -9 | 1 | -6 | 78*
CN(C)c1ccc(/C=C2\N=C(C(C)(C)C)OC2=O)cc1 | -8 | -1 | -32 | i | 0 | 11 | nt
CC(=O)OC1CC(OC2C(O)CC(OC3C(O)CC(OC4CCC5(C)C(CCC6C5CCC5(C)C(C7=CC(=O)OC7)C(O)CC65O)C4)OC3C)OC2C)OC(C)C1OC1OC(CO)C(O)C(O)C1O (configuration not stated) | 0 | nt | 94* | -9 | 2 | nt | 68*
C=C1CC(Cn2cc(Br)c(=O)[nH]c2=O)(c2ccc(-c3ccccc3)cc2)OC1=O (configuration not stated) | 3 | nt | 61* | -17 | 4 | nt | 72*
CC12CCC3C(CCC4(O)CC(O)CCC34C=NO)C1(O)CCC2C1=COC(=O)C1 (configuration not stated) | 4 | nt | 89* | 17 | 0 | nt | 85*
O=c1c2ccccc2sc2ccc(C#CC3(O)CCCCC3)cc12 | 5 | 11 | 92* | 0 | 0 | nt | 86*
CC(C)(C)/C(O)=C(/C#N)c1nc2ccccc2[nH]1 | 5 | 7 | -7 | 10 | 0 | 30 | nt
C[C@@]12CCC3[C@@](CCC4[C@@]3(C)CCC[C@@]4(C)C(=O)NC3CCCCC3)(CC1=O)C2 (some centres not stated) | -6 | nt | -21 | 2 | 4 | nt | nt
